This passage reports outcome and AC50 results from PubChem BioAssay (EPA / NIEHS).

Each structure is given as a SMILES string. Results filed as inconclusive are left out. Active and inactive are the calls of the source. The calls were made as follows: active = hit-call score of the fitted dose curve at least 0.9, where 1 is the maximum; inconclusive = response in the unintended direction; inactive = score below 0.9.

Broadly, the AC50 is the concentration at which the activity in the assay is half-maximal.

This assay is described as follows: Tanguay_ZF_120hpf_SNOU_legacy: (Legacy) Oregon State University Tanguay Lab 120 Hour Post-fertilization zebrafish Assay for Snout Malformation (AID 2283637). In outline: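 Tropical 5D wild-type zebrafish embryos, dechorionated with pronase at 4 hpf, were exposed singly from 6 hpf to 120 hpf statically at 28C in 0.64% DMSO. Snout malformation was scored present/absent by brightfield microscopy, fitted against DMSO.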
`CCc1cc(C2=C(C(=O)O)N(c3ccccc3C(F)(F)F)S(=O)(=O)c3ccccc32)cc2c1OCO2`: the call was inactive.
Regarding `CC(=O)S[C@H](C(=O)N[C@H]1Cc2ccccc2[C@H]2CCC[C@@H](C(=O)O)N2C1=O)C(C)C`, the compound was called inactive.
Take `O=C1c2c(O)cccc2Cc2cccc(O)c21`: the outcome was inactive.
Turning to `NC(=Nc1ccccc1)Nc1ccccc1`, the compound was called inactive.
In the case of `COC(=O)CCC(=O)OC`, the compound was classed as inactive.
In the case of `CN(C)C(=O)NC1(c2ccccc2)CCN(CCC[C@]2(c3ccc(Cl)c(Cl)c3)CCCN(C(=O)c3ccccc3)C2)CC1`, the call was inactive.
Turning to `Oc1ccccc1O`, the compound was called inactive.
In the case of `CCCCC(CC)CO` (stereo not drawn), the compound was called inactive.
Regarding `Cc1c(C)c2c(c(C)c1O)CCC(C)(COc1ccc(CC3SC(=O)NC3=O)cc1)O2` (stereo not drawn), the compound was classed as inactive.
Turning to `CCCC[C@H]1CN(CC2CCOCC2)C(=O)OC12CCN(C1(C)CCN(C(=O)c3c(C)ncnc3C)CC1)CC2`, the call was inactive.
Regarding `CCCCc1nc2cccnc2n1Cc1ccc(-c2ccccc2-c2nnn[nH]2)cc1`, the compound was classed as inactive.
Regarding `Oc1ccc(O)cc1`, the compound was called inactive.
Still for that read-out and setting: for `CCCCCCC(CCCCCCCCCCC(=O)OCC(COC(C)=O)OC(C)=O)OC(C)=O` (stereo not drawn) the value was “inactive”.
For `O=C(O)CN(CC(=O)O)CC(=O)O`, the result was inactive.
On to `S=c1[nH]c2ccccc2s1`, for which the AC50 was 40.7 µM (active).
With `CS(=O)(=O)c1ccc([C@@H](C[C@H]2CCC(=O)C2)C(=O)Nc2cnccn2)cc1Cl`, the outcome was inactive.
As for `COC(=O)[C@H]1[C@H]2C[C@@H]3c4[nH]c5cc(OC)ccc5c4CCN3C[C@H]2C[C@@H](OC(=O)c2cc(OC)c(OC)c(OC)c2)[C@@H]1OC`, the compound was classed as inactive.
For `CCOCCOCCO`, the call was inactive.
